High-throughput results from PubChem BioAssay.
Shown are actives, neighbours in structure and some others; about 4.6% of the full set was active somewhere.
GAA850 FXN act: frataxin GAA850 promoter activation; activation, % at 6 µM; hit rate 0.56% among 360,000; HEK293 lucGAA850 FXN promoter luciferase reporter, 24 h; percent of 10 µM SAHA response;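 active means activation above the average of all compounds screened plus 3 SD, cutoff fixed separately per campaign, cut at about 7.5% in these data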;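 further: 0% = DMSO wells and 100% = 10 µM SAHA wells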
HSF1 activator: increases HSF-1 driven luciferase reporter signal; NIH3T3-HGL HSF-1 luciferase reporter, MG132, 8 h; 100% = twice DMSO control signal; activation, % at 9 µM; hit rate 1.7% among 300,000;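 active means mean replicate activation of at least 50% with a set share of replicates each reaching 50%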;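 further: 0% = median of the neutral control wells and 100% = twice that signal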
AHR activator: activators of human aryl hydrocarbon receptor; AHR-responsive luciferase reporter cells, luminescence; hit rate 2.5% among 320,000; P35869; AID 2796; activation, % at 5 µM; in the data active means activation above about 47%;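 further: 0% = vehicle wells and 100% = reference agonist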
Target sequence (P35869 whole entry, looked up): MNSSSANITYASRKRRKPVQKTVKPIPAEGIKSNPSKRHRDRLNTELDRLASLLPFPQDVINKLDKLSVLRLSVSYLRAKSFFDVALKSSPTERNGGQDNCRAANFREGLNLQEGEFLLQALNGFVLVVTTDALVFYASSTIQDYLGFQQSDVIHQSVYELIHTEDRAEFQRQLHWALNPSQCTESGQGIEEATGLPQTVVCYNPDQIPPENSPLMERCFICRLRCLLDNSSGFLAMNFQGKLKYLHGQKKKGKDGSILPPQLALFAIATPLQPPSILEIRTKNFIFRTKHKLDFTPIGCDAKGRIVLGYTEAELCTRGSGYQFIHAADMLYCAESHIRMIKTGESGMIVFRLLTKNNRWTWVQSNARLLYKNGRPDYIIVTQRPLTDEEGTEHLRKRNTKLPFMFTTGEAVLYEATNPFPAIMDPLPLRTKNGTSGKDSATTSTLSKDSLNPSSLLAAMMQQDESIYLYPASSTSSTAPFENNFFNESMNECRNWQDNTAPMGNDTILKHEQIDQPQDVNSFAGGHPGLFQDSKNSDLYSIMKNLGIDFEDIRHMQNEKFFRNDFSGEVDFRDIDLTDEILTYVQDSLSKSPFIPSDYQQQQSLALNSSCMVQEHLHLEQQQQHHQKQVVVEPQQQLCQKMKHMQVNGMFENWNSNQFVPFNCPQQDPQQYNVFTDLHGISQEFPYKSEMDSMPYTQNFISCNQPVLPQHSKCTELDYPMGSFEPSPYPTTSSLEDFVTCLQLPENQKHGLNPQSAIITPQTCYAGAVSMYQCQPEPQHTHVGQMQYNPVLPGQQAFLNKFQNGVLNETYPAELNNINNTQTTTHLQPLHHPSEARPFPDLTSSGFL
HSF1 inhib: HSF1 inhibition; AID 2098; NIH3T3-HGL HSE-luciferase, MG132-induced, luminescence 8 h; stronger effect = lower value; hit rate 0.77% among 300,000; activity change, negative = inhibition, % at 7.5 µM (by protocol);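 active means more than half of replicate wells show activity change below -50%, luminescence cut by over half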;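 further: luciferase reports HSF-1 transcriptional activity via heat shock element; 0% = median of DMSO wells and -100% = zero luminescence signal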
* = called active by the depositor; . = not tested or not shown.

SMILES	GAA850 FXN act	HSF1 activator	AHR activator	HSF1 inhib
Fc1ccccc1-c1cc2ncccc2cn1	2.2	.	66.6*	.
N=c1c2c(ncn1CCCO)Oc1c(ccc3ccccc13)C2c1ccccc1 (centres undefined)	0.3	-72.5	-2.6	-65.7*
Cc1cc(=O)c2n(Cc3ccccc3Cl)nc[n+]2[nH]1	0.1	91.3*	-1.9	53.8
CNC(=O)NC(=O)C(C)OC(=O)c1c2c(nc3ccccc13)/C(=C/c1cccs1)CC2 (centres undefined)	3.6	60.2*	-1.3	21.4
O=C(NCc1ccccc1)c1csc(-c2cccnc2)n1	-3.4	-27.7	66.6*	-22.4
C/C(=N\Nc1ccc(C(=O)O)cc1)c1ccc2c(c1)Nc1ccccc1S2	3.9	-4.0	68.1*	-5.2
Nc1nc(Nc2ccccc2)nc(NCc2ccco2)c1[N+](=O)[O-]	7.0	4.8	1.6	-10.6
C=CCNC(N)=S	2.6	-6.7	-1.4	-5.8
CCOC(=O)C(Cc1ccccc1)NC(=O)CCc1nnc2ccc(N3CCCCC3)nn12 (centres undefined)	-0.8	12.3	3.3	3.0
CCCCCCCCCCS(=O)(=O)N/N=C/c1ccccc1OC	0.1	27.2	2.6	2.6
Cc1onc(-c2ccccc2)c1C(=O)OCCOc1ccc([N+](=O)[O-])cc1[N+](=O)[O-]	-0.2	15.4	0.9	6.0
CC(C)N1CCC(N2CCN(C3CCCC3)CC2CCO)CC1 (centres undefined)	0.7	-63.5	-0.4	-56.0*
COc1cc(OC)c(NC(=O)CCNC(=O)Cn2cnc3ccccc3c2=O)cc1Cl	3.7	51.4*	-0.2	7.9
O=C(CN1C2=NCCCN2c2ccccc21)c1ccc(Cl)cc1Cl	-0.4	37.1	58.6*	22.6
COc1cc(CNC(=O)CCCCCCC(C)C)ccc1O	0.6	.	-3.5	.
NC(=O)c1ccc(-c2noc(-c3ccccc3F)n2)cc1	0.6	.	-14.2	.
Cc1ccc(-n2c(SCc3cn4ccsc4n3)nc3ccccc3c2=O)cc1	0.5	19.3	2.9	7.8
CCNC(=S)N/N=C/c1cn(Cc2ccccc2F)c2ccccc12	2.8	8.7	51.0*	7.6
CCCn1nc(NC(=O)c2ccco2)c2cc3ccccc3nc21	2.3	2.4	22.0	0.8
COc1ccccc1NC(=O)C(=O)N/N=C/c1cccs1	6.6	23.9	47.1*	1.4
O=C(CCc1nc2ccccc2c(=O)[nH]1)NNC(=O)COc1ccccc1Cl	0.4	-7.0	4.3	-1.0
O=c1/c(=C/c2ccco2)sc2n1CN(c1ccccc1)CN=2	-2.1	21.7	4.4	-0.9
CCC(c1nnnn1C(C)(C)C)N(Cc1ccco1)Cc1cc2cccc(C)c2[nH]c1=O (centres undefined)	0.7	66.4*	19.7	48.7
CCc1ccc(OCC(=O)N2CCc3ccccc32)cc1	5.0	65.3*	-1.2	23.8
O=Cc1c(-c2ccc(F)cc2)nc2ccccn12	2.1	11.8	70.5*	3.8
SMILES	GAA850 FXN act	HSF1 activator	AHR activator	HSF1 inhib
Cc1sc2nc(SCC(=O)C(C)(C)C)n(Cc3ccco3)c(=O)c2c1C	-2.5	26.4	-1.8	7.2
CCc1ccc2c(c1)C1(C(=O)N2)N2CCCC2C(C(=O)c2ccc3ccccc3c2)C12C(=O)Nc1ccccc12 (centres undefined)	5.7	65.3*	13.0	39.5
S=C(Nc1ccc(N2CCOCC2)cc1)Nc1ccc2snnc2c1	-5.0	30.2	54.7*	20.5
CN(C(=O)c1ccc2c(c1)CCO2)C(C)(C)C	2.7	-0.2	-1.1	3.1
COc1ccc(-c2nc3ccc([N+](=O)[O-])cc3[nH]2)cc1	1.6	53.8*	9.9	6.6
Cc1c(CC(=O)NCCC(=O)O)c(=O)oc2cc3oc4c(c3cc12)CCCC4	1.6	5.0	9.8	-4.2
O=C(Nc1ccn(Cc2ccc(Cl)cc2)n1)c1ccccc1	5.1	45.4	7.2	33.2
O=c1cc(-c2ccccc2Cl)oc2cccc(O)c12	-1.0	-3.5	4.8	-5.2
COc1ccccc1NC(=S)N(Cc1ccco1)Cc1cc2cc(C)cc(C)c2[nH]c1=O	-2.3	30.4	71.7*	10.1
C=CCNC(=O)c1ccccc1NC(=O)c1ccccc1SC	1.6	-7.1	76.7*	-2.2
COc1ccc2nc(C)c3cc(C)oc3c2c1	-1.0	.	-3.2	.
Nc1c(NCc2ccccc2F)c(=O)[nH]c(=O)n1Cc1ccccc1	-0.4	2.4	7.2	1.4
COc1ccc(C)cc1NC(=O)C/C(C)=N/NC(=O)Cc1cccc2ccccc12	0.5	108.9*	17.8	68.2
CN1CCN(c2ccccc2NC(=O)c2ccc(-c3ccc(Br)cc3)o2)CC1	-4.3	1.5	12.9	-0.8
CCOc1ccc(NC(=O)c2c(OC)cccc2OC)cc1	0.5	-9.8	50.8*	-2.2
Cc1cc(C)cc(NC(=O)C2CCC(CNC(=O)[C@@H]3Cc4ccccc4CN3)CC2)c1 (some centres undefined)	1.8	-1.3	3.1	-1.6
COc1ccc(C(=O)NCCNc2nc3cc(C)c(C)cc3cc2C)cc1	3.8	-12.3	62.7*	-8.3
Cn1cc(C(=O)N2CCN(c3ccccc3)CC2)c(=O)c2cc(S(=O)(=O)N3CCOCC3)ccc21	-1.8	1.8	0.2	-9.0
